Drawing on PubChem BioAssay, this text covers z-score and composite z-score for nine compounds.

Test [1] in a line: resazurin metabolic signal in HepG2 cells – cell-based, resazurin fluorescence, 24 h, PK04 Diversity Set, profiling panel (AID 1172). The note with it: HepG2 viability, higher = more signal. On the technique in general: Alamar Blue is a resazurin reagent that responds to reducing activity.
The nature of test [2]: budding yeast growth changes without added modifier – OD600, strain BY4716, 24 h, basal condition, primary screen (AID 1173). Conditions: S. cerevisiae BY4716 growth, OD600, 24 h; higher = more signal, called active from +8 up or from −8 down.
Test [3] is described as follows: viability profiling in MM1S myeloma cells – cell-based, resazurin fluorescence, basal, 24 h, PK04 Diversity Set, profiling panel (AID 1174).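 Further: MM1S multiple myeloma cell line.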 The note with it: higher = more signal, called active from +8 up or from −8 down.
The target of test [4] is Dihydroorotate dehydrogenase (quinone), mitochondrial (Plasmodium falciparum (isolate 3D7)) (UniProt Q08210). Description: inhibition of P. falciparum DHODH – biochemical, C-terminal His tag, absorbance 600 nm, primary screen (AID 1175).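 Further: recombinant parasite enzyme with a five histidine tag at its C terminus.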 Conditions: PfDHODH enzyme, DCIP absorbance 600 nm; higher = more signal, called active from +8 up or from −8 down.
Chain of Dihydroorotate dehydrogenase (quinone), mitochondrial (Plasmodium falciparum (isolate 3D7)) (Q08210 whole entry, looked up): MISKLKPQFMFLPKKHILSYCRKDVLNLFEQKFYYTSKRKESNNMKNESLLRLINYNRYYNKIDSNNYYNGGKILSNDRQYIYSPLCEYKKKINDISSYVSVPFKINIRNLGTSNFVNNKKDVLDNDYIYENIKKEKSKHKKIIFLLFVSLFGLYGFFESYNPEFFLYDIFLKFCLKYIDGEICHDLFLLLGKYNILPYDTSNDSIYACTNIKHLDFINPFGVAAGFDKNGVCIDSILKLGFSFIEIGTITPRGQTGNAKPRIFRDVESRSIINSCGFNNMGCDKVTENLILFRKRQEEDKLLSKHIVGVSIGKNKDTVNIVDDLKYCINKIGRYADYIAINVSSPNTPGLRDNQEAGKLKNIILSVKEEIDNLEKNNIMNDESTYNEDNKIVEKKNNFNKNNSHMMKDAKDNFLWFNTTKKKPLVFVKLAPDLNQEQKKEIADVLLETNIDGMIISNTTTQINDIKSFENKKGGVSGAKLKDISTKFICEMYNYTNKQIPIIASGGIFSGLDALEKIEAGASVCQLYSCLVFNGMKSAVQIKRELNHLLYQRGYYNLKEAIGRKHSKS
A short description of test [5]: inhibition of PAO1 biofilm formation – strain PAO1, LB-PBS medium, absorbance 600 nm, primary screen (AID 1176). Conditions: P. aeruginosa PAO1 growth/biofilm, A600, 12 h; higher = more signal.
The nature of test [6]: growth modulation of vineyard yeast isolate – strain RM11-1a, OD600, basal, 24 h, primary screen (AID 1177).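 Further: cultures grown under basal conditions with no added stressor.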 The note with it: S. cerevisiae RM11-1a growth, OD600, 24 h; higher = more signal, called active from +8 up or from −8 down.
Test [7] in a line: growth of efflux-deficient E. coli DRC39 – strain DRC39, OD650, 24 h, E. coli filamentation inducers, primary screen (AID 1178).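 Further: growth measured as culture turbidity by optical density at 650 nm.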 Conditions: E. coli DRC39 acrAB, higher = more signal, called active from +8 up or from −8 down.
Test [8] is described as follows: growth of efflux-deficient E. coli DRC39 – strain DRC39, OD650, 48 h, E. coli filamentation inducers, primary screen (AID 1179).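 Further: screen aims at cell division blockers that make cells filament.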 Conditions: E. coli DRC39 delta-acrAB growth, higher = more signal, called active from +8 up or from −8 down.
A short description of test [9]: viability profiling in RPMI8226 myeloma cells – cell-based, resazurin fluorescence, basal, 24 h, PK04 Diversity Set, profiling panel (AID 1180).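 Further: RPMI8826 multiple myeloma cell line at 5000 cells per well.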 The note with it: higher = more signal.
The target of test [10] is E3 ubiquitin-protein ligase XIAP (Homo sapiens) (UniProt P98170). Description: small molecules binding XIAP protein – biophysical, small-molecule microarray, fluorescence 635 nm, primary screen (AID 1181).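 Further: score merges 667 nm emission and signal to noise over triplicate slides.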 Conditions: higher = more signal.
Chain of E3 ubiquitin-protein ligase XIAP (Homo sapiens) (P98170 whole entry, looked up, the tested form may be a part): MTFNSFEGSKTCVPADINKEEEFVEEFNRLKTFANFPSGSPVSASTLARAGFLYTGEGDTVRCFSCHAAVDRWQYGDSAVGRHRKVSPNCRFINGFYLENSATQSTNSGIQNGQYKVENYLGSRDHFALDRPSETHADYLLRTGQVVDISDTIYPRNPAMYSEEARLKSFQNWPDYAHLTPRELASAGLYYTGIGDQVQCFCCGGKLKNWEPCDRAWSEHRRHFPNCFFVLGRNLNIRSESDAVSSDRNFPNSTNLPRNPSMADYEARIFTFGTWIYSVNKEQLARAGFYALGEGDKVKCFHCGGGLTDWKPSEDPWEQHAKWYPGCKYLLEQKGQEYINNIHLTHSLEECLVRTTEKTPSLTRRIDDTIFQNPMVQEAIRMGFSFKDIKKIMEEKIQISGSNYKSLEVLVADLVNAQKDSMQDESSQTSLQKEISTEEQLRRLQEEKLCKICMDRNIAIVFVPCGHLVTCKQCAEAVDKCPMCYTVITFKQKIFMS
In test [11] the test system is XIP peptide (Xip251-270) binding. Description: XIP fragment 251-270 binding compounds – biochemical, small-molecule microarray, fluorescence 635/667 nm, 0.1 µg/mL protein, primary screen (AID 1182). Conditions: fluorescent protein binding, 635 nm, higher = more signal, called active from +8 up or from −8 down.
In a further test the test system is XIP peptide (Xip251-270). As to the kind of experiment: compounds binding XIP fragment 251-270 – biochemical, small-molecule microarray, fluorescence 635/667 nm, 0.5 µg/mL protein, primary screen (AID 1183). The note with it: fluorescence 635 nm, higher = more signal.
The nature of test [12]: blood-stage malaria parasite viability loss – strain 3D7, DAPI fluorescence, 100 nL, primary screen (AID 1184).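 Further: parasites grown inside human red blood cells in medium with human serum.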 The note with it: P. falciparum 3D7 growth, 3 d, higher = more signal.
The target of test [13] is Homeobox protein Hox-A13 (Mus musculus) (UniProt Q62424). As to the kind of experiment: disruptors of Hoxa13 oligonucleotide interaction – biochemical, fluorescence polarization, labeled oligonucleotide, primary screen (AID 1185). Conditions: Hoxa13:DNA binding, 15 min, higher = more signal, called active from +8 up or from −8 down. A general note: Fluorescence polarisation rises when a labelled molecule tumbles more slowly, as on binding a larger partner.
Chain of Homeobox protein Hox-A13 (Mus musculus) (Q62424 whole entry, looked up): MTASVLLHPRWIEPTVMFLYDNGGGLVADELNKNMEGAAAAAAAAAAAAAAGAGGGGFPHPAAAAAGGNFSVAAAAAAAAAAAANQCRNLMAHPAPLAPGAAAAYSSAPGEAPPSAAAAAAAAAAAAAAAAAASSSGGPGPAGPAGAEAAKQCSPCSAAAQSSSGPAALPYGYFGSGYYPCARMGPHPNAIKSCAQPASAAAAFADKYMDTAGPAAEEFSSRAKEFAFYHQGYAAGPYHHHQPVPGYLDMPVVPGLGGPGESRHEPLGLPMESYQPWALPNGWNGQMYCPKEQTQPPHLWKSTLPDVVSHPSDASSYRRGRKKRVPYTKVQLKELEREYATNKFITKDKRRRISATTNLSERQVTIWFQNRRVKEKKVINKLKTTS

Test [14] is described as follows: blockers of DNA damage checkpoint Chk1 activation – imaging, HeLa, hydroxyurea, phospho-Chk1 antibody, percent positive cells, primary screen (AID 1186). Conditions: hydroxyurea-induced phospho-Chk1 immunofluorescence imaging, higher = more signal.
A short description of test [15]: blockers of DNA damage checkpoint Chk1 activation – imaging, HeLa, hydroxyurea, phospho-Chk1 nuclear intensity, primary screen (AID 1187). Conditions: hydroxyurea-induced phospho-Chk1 immunofluorescence imaging, higher = more signal.

Calls of active or inactive are those of the source. Unless noted, how the calls were made is not given here.

As to `COc1cc(C(O)C2C=CC3C(=O)N(Cc4ccccc4)C(=O)C3N2n2cnnc2)cc(OC)c1OC` (centres undefined), the z-score is 0.462 in test [1]; -0.786 (inactive) in [2]; 0.129 (inactive) in [3]; 1.6 (inactive) in test [5]; -1.27 (inactive) in test [6]; 0.904 (inactive) in test [7]. Besides, the z-score in test [8] was 0.759 (inactive); in test [9], 0.0011; in test [12], 0.551; in [13] it was -1.38 (inactive); in test [14] it was 0.102 (inactive); in [15], 0.263 (inactive). Besides, the composite z-score was -1.12 (inactive) in test [4], 0.0546 in test [10], 0.494 (inactive) in test [11] and 0.435 with XIP peptide (Xip251-270).

Take `C=C(/C(=C/C[C@H](OC(=O)c1ccncc1)c1ccccc1OCCO)c1cnc2ccccc2c1)C(C)C`: the z-score in test [1] is 0.495; in test [2], -0.147 (inactive); in test [3] it was -0.632 (inactive); in [5], 1.07 (inactive); in [6], -0.07 (inactive); in test [7], 0.395 (inactive). The z-score in [8] is 0.313 (inactive); in test [9], 0.262; in test [12] it was -2.96; in test [13], -4.2 (inactive); in test [14], 0.39 (inactive); in [15], 0.0188 (inactive). For the same compound, the composite z-score was -3.77 (inactive) in test [4], -0.0771 in [10], -0.0266 (inactive) in [11] and 0.615 in the test on XIP peptide (Xip251-270).

For `CC1CC/C=C\[C@H]2OC34C=CCN(CCN5CCOCC5)C(=O)[C@H]3N(C(C)CO)C(=O)[C@@H]4C2C(=O)O1` (some centres undefined), the z-score in test [1] was -0.0282; in [2], -0.348 (inactive); in test [3], -0.0757 (inactive); in test [5] it was -0.0711 (inactive); in test [6], 0.366 (inactive); in test [7], -0.0135 (inactive). Besides, the z-score in [8] is 0.432 (inactive); in [9] it was -0.574; in [12], -0.359; in test [13], -5.12 (inactive); in [14] it was 0.16 (inactive); in test [15], 0.219 (inactive). Further, the composite z-score in test [4] is -1.44 (inactive); in test [10] it was -0.0807; in test [11], -0.153 (inactive); in the test on XIP peptide (Xip251-270), 0.371.

Regarding `CC(C)C(CO)N1C(=O)[C@@H]2[C@H]3C(=O)OCC=C[C@H]3OC23C=CCN(C(C)(C)C)C(=O)[C@@H]13` (some centres undefined), the z-score is -0.341 in test [1]; 0.542 (inactive) in [2]; -0.763 (inactive) in test [3]; 0.137 (inactive) in test [5]; 1.18 (inactive) in test [6]; -0.804 (inactive) in [7]. For the same compound, the z-score in [8] is -0.854 (inactive); in [9], -0.941; in test [12] it was -0.217; in [13], -4.25 (inactive); in test [14] it was 0.337 (inactive); in [15], -0.418 (inactive). For the same compound, the composite z-score in test [4] is 0.648 (inactive); in test [10], -0.156; in test [11], 0.0887 (inactive); with XIP peptide (Xip251-270), 0.37.

With `COCCOC(=O)N1C(=O)[C@@]2(c3cc(C#CC4(O)CCCCCC4)ccc31)[C@H](c1ccc(OCCO)cc1)N1[C@H](c3ccccc3)[C@H](c3ccccc3)OC(=O)[C@H]1[C@@H]2C(=O)Nc1nc2ccccc2s1`, the z-score in test [1] is 1.39; in test [2], 1.46 (inactive); in test [3] it was -0.773 (inactive); in test [5] it was 2.98 (inactive); in test [6] it was 2.43 (inactive); in test [7], -0.0994 (inactive). Moreover, the z-score in [8] was -0.347 (inactive); in test [9], -0.494; in [12] it was -0.726; in [13], 1.07 (inactive); in test [14] it was 0.218 (inactive); in test [15], 0.561 (inactive). The composite z-score was -1.19 (inactive) in [4], 0.332 in [10], 0.284 (inactive) in test [11] and 0.78 with XIP peptide (Xip251-270).

Turning to `COCCOC(=O)N1C(=O)[C@@]2(c3cc(C#CCNC(N)=O)ccc31)[C@H](c1ccc(OCCO)cc1)N1[C@H](c3ccccc3)[C@H](c3ccccc3)OC(=O)[C@H]1[C@@H]2C(N)=O`, the z-score in [1] is -0.373; in test [2], 1.19 (inactive); in test [3], 0.421 (inactive); in [5], 0.858 (inactive); in [6] it was 2.4 (inactive); in test [7], 0.146 (inactive). Further, the z-score in test [8] is 0.384 (inactive); in test [9], 0.637; in test [12], 0.691; in test [13] it was -2.25 (inactive); in [14] it was 0.139 (inactive); in [15] it was 0.189 (inactive). The composite z-score in test [4] is -0.0174 (inactive); in test [10], -0.0414; in test [11] it was 0.236 (inactive); with XIP peptide (Xip251-270) it was 0.442.

As for `O=C1OCCC/C=C\[C@H]2OC34C=CCN(c5ccc6ccccc6c5)C(=O)[C@H]3N(CCCO)C(=O)[C@@H]4C12` (some centres undefined), the z-score was -0.408 in [1]; 0.556 (inactive) in test [2]; -0.104 (inactive) in test [3]; -0.636 (inactive) in test [5]; -1.1 (inactive) in test [6]; -0.0367 (inactive) in [7]. Moreover, the z-score in test [8] is -0.0547 (inactive); in test [9] it was 0.375; in test [12] it was 0.267; in test [13], -5.72 (inactive); in test [14] it was 1.41 (inactive); in test [15], 0.656 (inactive). For the same compound, the composite z-score in test [4] is -0.818 (inactive); in test [10], -0.332; in test [11], 0.0317 (inactive); in the test with XIP peptide (Xip251-270), 0.481.

On to `COCCOC(=O)N1C(=O)[C@@]2(c3cc(C#CCC(C(=O)OC)C(=O)OC)ccc31)[C@H](C(=O)NC[C@H](O)c1ccccc1)[C@H]1C(=O)O[C@H](c3ccccc3)[C@H](c3ccccc3)N1[C@@H]2c1ccc(OCCO)cc1`, for which the z-score is -0.685 in test [1]; 2.05 (inactive) in test [2]; -0.0535 (inactive) in test [3]; 3.49 (inactive) in [5]; 3.11 (inactive) in [6]; 0.629 (inactive) in test [7]. In addition, the z-score was 0.453 (inactive) in test [8]; -0.291 in test [9]; -2.28 in test [12]; -0.301 (inactive) in test [13]; 0.0558 (inactive) in [14]; 0.176 (inactive) in test [15]. The composite z-score is -0.429 (inactive) in test [4], 0.0806 in test [10], 3.06 (inactive) in [11] and 0.64 in the test on XIP peptide (Xip251-270).

Consider `COc1cc2c(cc1OC)CN(C(=O)[C@@H]1[C@H]3C(=O)O[C@H](c4ccccc4)[C@H](c4ccccc4)N3[C@H](c3ccc(O)cc3)[C@@]13C(=O)Nc1ccc(C#CCCO)cc13)CC2`, for which the z-score in test [1] is 0.0462; in test [2] it was 1.03 (inactive); in test [3], -1.22 (inactive); in [5] it was 1.2 (inactive); in test [6], 1.66 (inactive); in [7], 0.437 (inactive). Further, the z-score is 0.258 (inactive) in [8]; -0.657 in test [9]; -1.16 in [12]; -2.6 (inactive) in test [13]; 0.189 (inactive) in test [14]; 0.28 (inactive) in test [15]. Also, the composite z-score in test [4] is 0.838 (inactive); in test [10], -0.269; in test [11], 1.33 (inactive); with XIP peptide (Xip251-270), 0.723.
